# Measurements as given in PMC4336329 (PLoS ONE, 2015).
# The whole screen tested about 310,000 compounds, of which about 14,000 (4.5%) showed an effect of 50% or more. Effects have a minus sign here. Only a selection was taken, and strong results are over-represented in it overall.
# Target: human ether-à-go-go-related gene (hERG) potassium channel (human, UniProt Q12809)
# Experiment: primary screen, population patch clamp on CHO cells stably expressing hERG; higher = less effect of the substance
# 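Further: peak tail current of the secondary pulse compared with the same well before compound.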
# human ether-à-go-go-related gene (hERG) potassium channel, sequence (Q12809 whole entry, looked up): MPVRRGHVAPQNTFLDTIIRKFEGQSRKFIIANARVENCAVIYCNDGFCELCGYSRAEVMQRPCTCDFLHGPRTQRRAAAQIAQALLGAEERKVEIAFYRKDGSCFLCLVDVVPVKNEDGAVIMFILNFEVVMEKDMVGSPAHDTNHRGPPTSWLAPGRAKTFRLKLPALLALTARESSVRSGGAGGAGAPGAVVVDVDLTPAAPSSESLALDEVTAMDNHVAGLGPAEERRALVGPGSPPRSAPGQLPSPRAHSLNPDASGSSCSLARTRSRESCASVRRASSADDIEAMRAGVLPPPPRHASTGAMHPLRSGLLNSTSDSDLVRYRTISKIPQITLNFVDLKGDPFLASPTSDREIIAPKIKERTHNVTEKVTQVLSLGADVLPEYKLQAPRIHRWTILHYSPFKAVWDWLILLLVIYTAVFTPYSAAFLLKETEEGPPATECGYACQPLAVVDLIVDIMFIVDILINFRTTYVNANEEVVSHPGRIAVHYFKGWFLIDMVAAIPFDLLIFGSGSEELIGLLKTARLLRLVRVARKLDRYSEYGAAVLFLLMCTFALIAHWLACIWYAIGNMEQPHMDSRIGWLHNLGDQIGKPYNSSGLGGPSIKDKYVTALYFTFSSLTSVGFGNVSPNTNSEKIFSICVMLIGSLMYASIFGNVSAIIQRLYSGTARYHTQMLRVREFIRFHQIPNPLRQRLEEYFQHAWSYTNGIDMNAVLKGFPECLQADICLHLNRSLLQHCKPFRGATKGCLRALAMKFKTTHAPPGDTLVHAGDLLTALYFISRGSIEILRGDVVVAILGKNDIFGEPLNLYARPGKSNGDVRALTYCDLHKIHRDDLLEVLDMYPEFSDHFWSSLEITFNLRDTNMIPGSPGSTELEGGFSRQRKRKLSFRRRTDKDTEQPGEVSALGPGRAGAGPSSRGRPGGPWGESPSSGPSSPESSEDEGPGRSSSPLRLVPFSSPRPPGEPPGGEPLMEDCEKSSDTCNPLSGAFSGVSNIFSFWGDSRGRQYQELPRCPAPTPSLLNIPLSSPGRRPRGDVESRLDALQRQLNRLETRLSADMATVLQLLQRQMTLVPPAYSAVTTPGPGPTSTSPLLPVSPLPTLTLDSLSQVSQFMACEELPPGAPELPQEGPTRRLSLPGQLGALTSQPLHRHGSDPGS
row,Compound,"hERG current change (%, negative = inhibition) at 10uM"
1,CN(C)Cc1ccccc1Sc1ccc(O)cc1O.O.O=C(O)/C=C\C(=O)O,-3.84%
2,O=C(CN1CCN(c2ccc(F)cc2)CC1)NCc1ccc(Cl)cc1,-62.7%
3,CCCCc1cc(=O)oc2c(C)c(OCC(=O)NCCN3CCOCC3)ccc12,-82.1%
4,O=C(NC1CCCN(Cc2ccccc2F)C1)c1cccc(N2CCCC2=O)c1 (centres unmarked),4.16%
5,CCn1cc(C(=O)OC)c(=O)c2cc(S(=O)(=O)N(C)C3CCCCC3)ccc21,-28.4%
6,Oc1cccc(C2c3[nH]c4ccccc4c3CCN2Cc2ccc3c(c2)CCO3)c1 (centres unmarked),9.6%
7,CCOC(=O)N1CCN(C(=O)CNC(=O)c2nn(-c3ccc(OC)cc3OC)c(=O)c3ccccc23)CC1,-4.94%
8,Brc1ccccc1OCCCN1CCCC1.O=C(O)C(=O)O,-12.4%
9,CCn1c(SCC(=O)Nc2cc(S(=O)(=O)N3CCOCC3)ccc2OC)nnc1-c1ccncc1,13.8%
10,CC(C)CCn1c(CN2CCN(c3cccc(Cl)c3)CC2)nc2c1c(=O)n(C)c(=O)n2C,-5.6%
11,C=CCSc1nc(N(CC)CC)c2sccc2n1,-12.4%
12,CCOC(=O)c1ccc(NC(=O)Nc2ccc3c(c2)OCCO3)cc1,10.6%
13,COc1cc(C(C)=O)ccc1OCC(=O)Nc1ccc2nc(C)sc2c1,13.4%
14,Cc1nn(-c2ccccc2)c(N2CCCC2)c1C=O,2.49%
15,Clc1ccc(-c2c[n+](Cc3ccc(Cl)cc3Cl)c3n2CCCCC3)cc1.[Br-],-66%
16,O=C(CSc1nnc(COc2cccc3ccccc23)o1)N1CCN(C(=O)c2ccco2)CC1,-65.1%
17,CCC(C)c1ccc(NC(=S)NC(C)C2CCCO2)cc1 (centres unmarked),-6.84%
18,COc1ccc(N(CC(=O)N2CCN(c3ccccc3F)CC2)S(=O)(=O)c2c(C)n[nH]c2C)cc1,-20.6%
19,Cc1ccccc1CN1C[C@@H]2C[C@@H](c3cn(C)nc3-c3ccccc3)N3CCC[C@@]23C1=O,3.15%
20,COC(=O)c1ccc(OC(=O)C2CSC3(C)CCC(=O)N23)cc1 (centres unmarked),-1.4%
21,CC(NC(=O)C(=O)N1CCCCC1)C(c1cccs1)N1CCN(c2ccccc2F)CC1 (centres unmarked),1.73%
22,O=C(CCc1ccccc1)Nc1ccncc1,-56.8%
23,O=C(NCCS(=O)(=O)N1CCN(c2ccccc2F)CC1)c1cc(=O)c2ccccc2o1,15%
24,CCCN(CC(=O)Nc1ccccc1C)C(=O)/C=C/c1ccc(OCC)c(OC)c1,-46.7%
25,CCOC(=O)c1sc(NC(=O)CCCn2nc([N+](=O)[O-])c(Cl)c2C)c(C(=O)OCC)c1C,-3.72%
26,CC(C)n1nc(C(=O)Nc2ccc3c(c2)OCO3)c2ccccc2c1=O,11%
